Results filed as inconclusive are left out. The source made the active and inactive calls. Rule for the calls, unless noted: active = hit-call score of the fitted dose curve at least 0.9, where 1 is the maximum; inconclusive = response in the unintended direction; inactive = score below 0.9.
Legend:
[1] = CCTE_Shafer_MEA_acute_AB: CCTE's Alamar Blue Assay for Cytotoxicity in the Neural Acute Assay, Shafer Lab (AID 2284069);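 note: active compounds lower the viability signal compared with DMSO wells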
Summary of the method: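 Metabolic activity in chemically exposed rat cortical neurons (MEA cultures, day 13/15 post-plating) measured via CellTiter Blue resazurin reduction, 544/590 nm fluorescence; fitted relative to DMSO, with signal loss indicating reduced viability.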

[2] = CCTE_Shafer_MEA_acute_LDH: CCTE's Lactate Dehydrogenase Assay for Cytotoxicity in the Neural Acute Assay, Shafer Lab (AID 2284086);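 note: active means LDH release rises above DMSO vehicle level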
Summary of the method: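 LDH released during 40 min compound exposure of primary rat cortical cultures, quantified by absorbance at 490 nm in collected medium. Fitting direction positive versus DMSO vehicle.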

[3] = CCTE_Shafer_MEA_dev_LDH: CCTE's Lactate Dehydrogenase Assay for Cytotoxicity in the Neural Network Formation Assay, Shafer Lab (AID 2284068);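 note: exposure for twelve days from plating with re-dosing on DIV 5 and 9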
Summary of the method: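 Cytotoxicity companion to network-formation recordings: rat cortical neurons received compound over 12 days of development, re-dosed at DIV 5 and 9 feeds. Viability was inferred from LDH enzyme activity relative to DMSO.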

[4] = UKN5_HCS_SBAD2_neurite_outgrowth: University of Konstanz (UKN) Leist Lab Neurite Outgrowth Assay in human iPSC-derived immature Dorsal Root Ganglia Neurons (UKN5) (AID 2284070; active = hit-call score of the fitted dose curve at least 0.9, where 1 is the maximum; inactive = score below 0.9); conditions: actives raise or lower the signal
Summary of the method: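 Neurite area from calcein-AM high-content images after 24 h exposure (staining included), with H-33342 for viability, fitted both directions against DMSO. Cells: thawed immature SBAD2 peripheral neurons, 100.000 cells/cm2, with CHIR99021, SU5402, DAPT; dosing 1 h after seeding.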

[5] = CCTE_Shafer_MEA_dev_AB: CCTE's Alamar Blue Assay for Cytotoxicity in the Neural Network Formation Assay, Shafer Lab (AID 2284083);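 note: twelve days of exposure from plating with re-dosing on DIV 5 and 9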
Summary of the method: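 Fluorescent resazurin reduction serves as the viability read-out, with DMSO as negative control and baseline. Cells were primary rat cortical neurons grown on MEA plates and dosed from day 0 to day 12, treatment renewed on DIV 5 and 9.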

[6] = CCTE_Shafer_MEA_dev_mutual_information_norm: CCTE's Neural Network Formation Assay for Mutual Information Normalization, Shafer Lab (AID 2284091; active = hit-call score of the fitted dose curve at least 0.9, where 1 is the maximum; inactive = score below 0.9;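 for AC50: mutual information between electrodes summarised as area under curve across four recording days; potency is for a decrease in mutual information relative to DMSO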)
Summary of the method: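 Shared information across electrodes, tracked on days 5, 7, 9 and 12 of network development and collapsed as trapezoidal area under the curve. Rat cortical cultures were treated continuously from plating, with treatment renewed at feeds on DIV 5 and 9; DMSO baseline, negative-direction fit.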

[7] = CCTE_Shafer_MEA_dev_correlation_coefficient_mean: CCTE's Neural Network Formation Assay for Mean Correlation Coefficient, Shafer Lab (AID 2284093; active = hit-call score of the fitted dose curve at least 0.9, where 1 is the maximum; inactive = score below 0.9;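 for AC50: well mean pairwise spike train correlation integrated as AUC over recording days 5 to 12; potency fitted for loss of correlation relative to DMSO vehicle wells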)
Summary of the method: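 Read-out: well-mean correlation coefficient of spike trains between electrode pairs, collapsed over four recording days as trapezoidal area-under-the-curve. Developing rat cortical neuron networks grown on MEAs received test chemical continuously from plating.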

[8] = UKN2_HCS_IMR90_neural_migration: University of Konstanz (UKN) Leist Lab Neural Crest Cell Migration Assay in human induced IMR90 Pluripotent Stem Cells (UKN2) (AID 2284204; active = hit-call score of the fitted dose curve at least 0.9, where 1 is the maximum; inactive = score below 0.9); conditions: actives raise or lower the signal
Summary of the method: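 High-content imaging of calcein-AM and Hoechst stained cells quantifies migration into a stopper-defined gap after 24 h compound exposure. Neural crest cells from IMR90 iPSC migrated 24 h in EGF/FGF N2-S medium before dosing; DMSO baseline.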

[9] = UKN4_HCS_LUHMES_neurite_outgrowth: University of Konstanz (UKN) Leist Lab Neurite Outgrowth Assay in human LUHMES cells (UKN4) (AID 2284206; active = hit-call score of the fitted dose curve at least 0.9, where 1 is the maximum; inactive = score below 0.9); conditions: actives raise or lower the signal
Summary of the method: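 After 24 h compound treatment beginning shortly after replating of 2-day-differentiated LUHMES cells, calcein-AM and H-33342 live staining allowed high-content imaging of neurite area and viability. Fitted bidirectionally against DMSO.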

[10] = IUF_NPC1b_proliferation_BrdU_72hr: Leibniz Research Institute for Environmental Medicine (IUF) 72-hour Neural Progenitor Cell Bromodeoxyuridine (BrdU) Proliferation Assay (NPC1b) (AID 2284207; active = hit-call score of the fitted dose curve at least 0.9, where 1 is the maximum; inactive = score below 0.9)
Summary of the method: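 Human fetal cortex-derived (GW 16-19) neural progenitor spheres, 0.25-0.35 mm, one per well in EGF/FGF proliferation medium, exposed to compound for 72 h at 37C, pH 7.2-7.6. BrdU incorporation over the final 16 h read by luminescence ELISA, relative to DMSO.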

[11] = IUF_NPC1a_proliferation_area_72hr: Leibniz Research Institute for Environmental Medicine (IUF) 72-hour Neural Progenitor Cell Proliferation Area Assay (NPC1a) (AID 2284208; active = hit-call score of the fitted dose curve at least 0.9, where 1 is the maximum; inactive = score below 0.9)
Summary of the method: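 Read-out: increase in sphere area over 72 h by automated phase-contrast imaging, fitted in positive direction versus DMSO baseline. One hNPC sphere (0.25-0.35 mm) per well in EGF/FGF medium; growth-factor withdrawal served as positive control.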

[12] = IUF_NPC1_viability_72hr: Viability Assessment at 72 hours in the Leibniz Research Institute for Environmental Medicine (IUF) Neural Progenitor Cell Proliferation Assay (NPC1) (AID 2284209; active = hit-call score of the fitted dose curve at least 0.9, where 1 is the maximum; inactive = score below 0.9)
Summary of the method: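 Viability was measured by resazurin-to-resorufin fluorescence (alamar blue) after 72 h of continuous exposure without compound renewal. Each well held one hNPC sphere (gestational week 16-19 fetal cortex, 0.25-0.35 mm) cultured in EGF/FGF proliferation medium at 37C and pH 7.2-7.6.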

[13] = CCTE_Mundy_HCI_Cortical_Synap_Neur_Matur_NeuriteSpotCountPerNeuriteLength: CCTE's Synaptogenesis and Neurite Maturation Assay in rat cortical cells for Neurite Spot Count per Neurite Length, Mundy Lab (AID 2284210; active = hit-call score of the fitted dose curve at least 0.9, where 1 is the maximum; inactive = score below 0.9)
Summary of the method: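 Synaptophysin spots per unit neurite length, measured by automated imaging of MAP2/synaptophysin/Hoechst-stained neurons. Cultures from rat cortex received chemical at DIV 7 with media change through DIV 12; glial growth arrested by AraC at DIV 5; DMSO baseline.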

[14] = CCTE_Mundy_HCI_Cortical_NOG_NeuriteLength: CCTE's Neurite Outgrowth Assay in rat cortical cells for Neurite Length, Mundy Lab (AID 2284213; active = hit-call score of the fitted dose curve at least 0.9, where 1 is the maximum; inactive = score below 0.9;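 note: neurites imaged about 48 to 50 h after chemical exposure began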)
Summary of the method: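 First, rat primary cortical cells were plated and, 2 h later, given test chemical as a 1/10 dilution. Finally, βIII-tubulin immunostaining enabled automated imaging of neurite length.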

[15] = CCTE_Mundy_HCI_Cortical_Synap_Neur_Matur_NeuriteSpotCountPerNeuron: CCTE's Synaptogenesis and Neurite Maturation Assay in rat cortical cells for Neurite Spot Count per Neuron Count, Mundy Lab (AID 2284215; active = hit-call score of the fitted dose curve at least 0.9, where 1 is the maximum; inactive = score below 0.9)
Summary of the method: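 Rat primary cortical cells received AraC at DIV 5, then chemicals with a media change at DIV 7, and were fixed at DIV 12. Synaptophysin puncta on MAP2-stained neurites per neuron were counted by high-content imaging, fitted relative to DMSO.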

[16] = CCTE_Mundy_HCI_Cortical_Synap_Neur_Matur_SynapseCount: CCTE's Synaptogenesis and Neurite Maturation Assay in rat cortical cells for Synapse Count, Mundy Lab (AID 2284218; active = hit-call score of the fitted dose curve at least 0.9, where 1 is the maximum; inactive = score below 0.9)
Summary of the method: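 High-content imaging of synaptophysin puncta per MAP2-positive neuron (Hoechst nuclei) in rat cortical cells exposed DIV 7–12 after glial arrest with AraC at DIV 5; decrease relative to DMSO scored.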

O=C(O)c1ccccc1C(c1ccc(O)cc1)c1ccc(O)cc1
outcome [1]: inactive | outcome [2]: inactive

CC1=C(/C=C/C(C)=C/C=C/C(C)=C/C(=O)O)C(C)(C)CCC1
AC50 [3]: 19 µM (active) | outcome [4]: inactive | outcome [5]: inactive | AC50 [6]: 7.47 µM (active) | AC50 [7]: 23.4 µM (active) | AC50 [8]: 5.77 µM (active) | AC50 [9]: 29.8 µM (active) | AC50 [10]: 1.67 µM (active) | AC50 [11]: 4.35 µM (active) | outcome [12]: inactive | outcome [13]: inactive | AC50 [14]: 6.25 µM (active) | outcome [15]: inactive | outcome [16]: inactive

CCCCCCCCCCCCc1ccccc1S(=O)(=O)O
outcome [1]: inactive | outcome [2]: inactive

CCCOc1sc(C(=O)N2CCC(c3cc(CN)ccc3F)CC2)c(C)c1Br
outcome [2]: inactive

Oc1cc2ccccc2c2ccccc12
AC50 [1]: 8 µM (active)

OC1CCC(C2CCCCC2)CC1 (stereo not drawn)
outcome [1]: inactive | outcome [2]: inactive

CC[C@H](c1ccc(O)cc1)[C@@H](CC)c1ccc(O)cc1
outcome [2]: inactive

CC(=O)NC1(c2cccc(F)c2)CCN(CC[C@@]2(c3ccc(Cl)c(Cl)c3)CN(c3ccccc3)C(=O)CO2)CC1
outcome [1]: inactive | outcome [2]: inactive

CC(O)CO (stereo not drawn)
outcome [5]: inactive | outcome [6]: inactive | outcome [7]: inactive

CN(C)C=O
outcome [1]: inactive

CN1CCN(c2ccccc2/C=C2\SCCN(c3ccc(Cl)c(Cl)c3)C2=O)CC1
outcome [1]: inactive | outcome [2]: inactive

CCCCCCCCCCCCN1CCCC1=O
outcome [2]: inactive

CC(C)CCCCCCOC(=O)CCCCC(=O)OCCCCCCC(C)C
outcome [1]: inactive | outcome [2]: inactive

OCCC(F)(F)C(F)(F)C(F)(F)C(F)(F)C(F)(F)C(F)(F)F
outcome [6]: inactive | outcome [7]: inactive

CCC(=C(c1ccc(O)cc1)c1ccc(OCCN(C)C)cc1)c1ccccc1
outcome [1]: inactive | outcome [2]: inactive

Source: PubChem BioAssay (EPA / NIEHS)
